According to PubChem BioAssay (EPA / NIEHS):
Results filed as inconclusive are left out. Activity calls are given as the source filed them. How the source made its calls: active means hit-call score of the fitted dose curve at least 0.9, where 1 is the maximum; inconclusive means response in the unintended direction; inactive means score below 0.9.

read-out: Cytochrome P450 3A4 (Homo sapiens) (UniProt P08684); test: CLD_CYP3A4_6hr: CellzDirect (CLD) Gene Expression Assay for xenobiotic metabolism (CYP3A4) at 6 hours (AID 2283680)
Experimental: CLD_6hr is a cell-based, multiplexed-readout assay that uses hepatocyte, a human liver primary cell, with measurements taken at 6 hours after chemical dosing in a 96-well plate.CLD_CYP3A4_6hr is one of 16 assay component(s) measured or calculated from the CLD_6hr assay. It is designed to make measurements of mRNA induction, a form of inducible reporter, as detected with chemiluminescence signals by Quantitative Nuclease Protection Assay (qNPA) technology.Data from the assay component CLD_CYP3A4_6hr was analyzed at the endpoint, CLD_CYP3A4_6hr, in the positive analysis fitting direction relative to DMSO as the negative control and baseline of activity. Using a type of inducible reporter, gain-of-signal activity can be used to understand changes in the reporter gene as they relate to the gene CYP3A4. Furthermore, this assay endpoint can be referred to as a primary readout. To generalize the intended target to other relatable targets, this assay endpoint is annotated to the cyp intended target family, where subfamily is xenobiotic metabolism.
Human hepatocyte cultures were treated daily for two consecutive days with fresh dosing solutions containing appropriate concentrations of the 320 ToxCast chemicals (chemical identities were blinded to CellzDirect and other ToxCast collaborators), vehicle control (0.2% DMSO), and positive control inducers as summarized in Table 1. Due to the large number of treatment groups and chemicals examined, the ToxCast chemicals were divided into two groups (spanning two independent cultures of hepatocytes from separate donor preparations (Hu778: ToxCast plates 1 and 2; Hu776: ToxCast plates 3 and 4). Each preparation of human hepatocyte cultures was treated with respective vehicle control, medium only control, set of six positive controls/reference chemicals for the five hepatic receptor pathways, and a subset of eight of the ToxCast chemicals (indoxacarb, pyrithiobac-sodium, norflurazon, cyhalofop-butyl, methomyl, thiram, acetochlor, and propiconazole). These replicate data, coupled with internal replicates designed within the blinded ToxCast chemical library, provided additional data to evaluate interindividual differences between hepatocyte preparations and their potential impact on chemical profiles.Cell morphology and integrity were evaluated using phase-contrast microscopy as an indicator of hepatocyte cell health (Tyson & Green, 1987). Cultures for each treatment group (i.e., media, vehicle [0.2% DMSO], positive control inducers [multiple concentrations], and the ToxCast chemicals [multiple concentrations]) were observed and cell morphology was assessed relative to vehicle control cultures at each harvest time point (0, 6, 24, or 48 h). […] Images were evaluated at the conclusion of the study to assess changes in cell integrity and account for the effects of chemical exposure on uncharacteristic changes in concentration-dependent gene expression profiles. The results from these determinations of apparent cytotoxicity were annotated (yes/no) alongside the corresponding qNPA data for reference.At the conclusion of each treatment period, hepatocyte cultures (96-well) were washed with 1 volume of HBSS, lysed by addition of 25 ul ArrayPlate lysis buffer (HTG, Tucson, AZ), and 70 ul/well of Denaturation Oil, denatured by incubation at 95C for 10 min, and frozen at approximately -70C until analysis by nuclease protection assay (qNPA) (Roberts et al., 2007). For qNPA analysis, cell lysates were thawed at 50C for approximately 30 min, qNPA probes were added, and samples were incubated at 95C for 10 min to begin the detection process by denaturing the target RNA, dissociating the duplexes and secondary structure hybridization. At the conclusion of the hybridization period, S1 nuclease reagent was added to each sample to digest all nonprotected nucleotides at 50C for 60-90 min. […]

Chain of Cytochrome P450 3A4 (Homo sapiens) (P08684 whole entry, looked up): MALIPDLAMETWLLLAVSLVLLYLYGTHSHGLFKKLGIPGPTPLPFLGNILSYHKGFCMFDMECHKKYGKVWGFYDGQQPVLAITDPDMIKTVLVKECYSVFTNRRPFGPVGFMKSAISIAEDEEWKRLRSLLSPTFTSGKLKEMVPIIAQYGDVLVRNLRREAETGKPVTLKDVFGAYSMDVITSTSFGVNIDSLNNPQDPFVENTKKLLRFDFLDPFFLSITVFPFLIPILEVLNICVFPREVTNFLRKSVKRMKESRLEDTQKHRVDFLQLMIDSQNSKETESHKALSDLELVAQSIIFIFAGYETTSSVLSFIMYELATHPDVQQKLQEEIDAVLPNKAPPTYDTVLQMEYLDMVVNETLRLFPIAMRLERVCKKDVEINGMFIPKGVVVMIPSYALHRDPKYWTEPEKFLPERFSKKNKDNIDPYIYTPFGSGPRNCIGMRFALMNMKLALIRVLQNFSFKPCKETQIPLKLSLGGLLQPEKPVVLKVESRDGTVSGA

Row | Compound | outcome | AC50
1 | CCS(=O)(=O)c1cccnc1S(=O)(=O)NC(=O)Nc1nc(OC)cc(OC)n1 | inactive | –
2 | O=C(Nc1ccccc1)Nc1cnns1 | inactive | –
3 | C#CCN1C(=O)COc2cc(F)c(N3C(=O)C4=C(CCCC4)C3=O)cc21 | inactive | –
4 | O=C(O)CCCOc1ccc(Cl)cc1Cl | inactive | –
5 | COC(=O)c1ccccc1S(=O)(=O)NC(=O)N(C)c1nc(C)nc(OC)n1 | inactive | –
6 | Clc1ccccc1-c1nnc(-c2ccccc2Cl)nn1 | inactive | –
7 | OCCOc1ccccc1 | inactive | –
8 | Cc1cc(C)nc(NC(=O)NS(=O)(=O)c2ccccc2C(=O)OC2COC2)n1 | inactive | –
9 | CC[C@H](C)[C@H]1O[C@]2(C=C[C@@H]1C)C[C@@H]1C[C@@H](C/C=C(\C)[C@@H](O[C@H]3C[C@H](OC)[C@@H](O[C@H]4C[C@H](OC)[C@@H](O)[C@H](C)O4)[C@H](C)O3)[C@@H](C)/C=C/C=C3\CO[C@@H]4[C@H](O)C(C)=C[C@@H](C(=O)O1)[C@]34O)O2 (tested in a mixture with another compound) | inactive | –
10 | Cc1[nH]c(=O)n(C(C)(C)C)c(=O)c1Cl | inactive | –
11 | ClC1C(Cl)C(Cl)C(Cl)C(Cl)C1Cl (stereo not given) | inactive | –
12 | C[C@H]1[C@H](c2ccc(Cl)cc2)SC(=O)N1C(=O)NC1CCCCC1 | – | 1900 nM (active)
13 | O=S1OCC2C(CO1)C1(Cl)C(Cl)=C(Cl)C2(Cl)C1(Cl)Cl (stereo not given) | – | 9060 nM (active)
14 | CNC(=O)Oc1cccc(N=CN(C)C)c1 | inactive | –
15 | O=C(O)COc1ccc(Cl)cc1Cl | – | 490 nM (active)
16 | CCC(C)(C)C(=O)OC1=C(c2ccc(Cl)cc2Cl)C(=O)OC12CCCCC2 | inactive | –
17 | COc1nn(CSP(=S)(OC)OC)c(=O)s1 | inactive | –
18 | COP(=S)(OC)Oc1ccc([N+](=O)[O-])cc1 | inactive | –

Row | Compound | outcome | AC50
19 | CCOCN(C(=O)CCl)c1c(C)cccc1CC | – | 328 nM (active)
20 | CCC(C)(NC(=O)c1cc(Cl)c(C)c(Cl)c1)C(=O)CCl (stereo not given) | inactive | –
21 | CNC(=O)Oc1ccccc1OC(C)C | inactive | –
22 | CCC(C)Nc1c([N+](=O)[O-])cc(C(C)(C)C)cc1[N+](=O)[O-] (stereo not given) | – | 1200 nM (active)
23 | CCN(CC)C(=O)SCc1ccc(Cl)cc1 | – | 20000 nM (active)
24 | COP(=S)(OC)Oc1ccc(SC)c(C)c1 | inactive | –
25 | CCCN(CCOc1c(Cl)cc(Cl)cc1Cl)C(=O)n1ccnc1 | inactive | –
26 | CCCN(CCC)c1c([N+](=O)[O-])cc(C(F)(F)F)cc1[N+](=O)[O-] | inactive | –
27 | CCOc1nc(NC)nc(NC(=O)NS(=O)(=O)c2ccccc2C(=O)OC)n1 | inactive | –
28 | CC1(C)C(C=C(Cl)Cl)C1C(=O)OC(C#N)c1ccc(F)c(Oc2ccccc2)c1 (stereo not given) | inactive | –
29 | CNC(=O)CSP(=S)(OC)OC | inactive | –
30 | N#CN | inactive | –
31 | CCc1ccc(C(=O)NN(C(=O)c2cc(C)cc(C)c2)C(C)(C)C)cc1 | – | 708 nM (active)
32 | CC(C)(C)C(O)/C(=C\c1ccc(Cl)cc1Cl)n1cncn1 (stereo not given) | – | 1890 nM (active)
33 | COP(=O)(OC)OC=C(Cl)Cl | inactive | –
34 | CC(C)OC(=O)Nc1cccc(Cl)c1 | – | 12200 nM (active)
35 | CCOC1Oc2ccc(OS(C)(=O)=O)cc2C1(C)C (stereo not given) | inactive | –
